TDP1 cell noCPT: qHTS for Inhibitors of human tyrosyl-DNA phosphodiesterase 1 (TDP1): qHTS in cells in absence of CPT; actives 15% (n = 420,000); Potency, µM (doses to about 46.2 µM), without a hit: at the top dose activity change, negative = growth inhibition, actives largely listed as inhibitors; AID 686978, 2013; DT40 Tdp1-/- hTDP1 cells, no CPT, ATP luminescence, 48 h; note: potency is the fitted concentration of half-maximal effect; nearly all actives have a fitted effect of over 55% in size
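Luminescent ATP content (CellTiter-Glo) served as the growth readout. Knockout chicken DT40 cells expressing human TDP1 were exposed to compounds without camptothecin for a minimum 48 hr at 37 °C.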
IL1B secr inh: blocks inflammasome-driven IL-1 beta release; AID 743279; activity change, % at 57.5 µM; actives 4.7% (n = 360,000); THP-1 LPS/ATP IL-1B secretion, AlphaLISA, 16 h; stronger effect = lower value; in the data active = activity change below about -50%; inconclusive = mostly about -30% to -49%
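THP-1 cells pretreated 1 hr with compounds (up to 57.5 uM final), then stimulated with LPS (250 ng/mL final) plus ATP (1.25 mM final); secreted IL-1B measured by AlphaLISA after 16 hr, decreased signal indicating inhibition.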
CtBP-E1A blk: inhibitors of CtBP/E1A interaction; activity change, % (no concentration beside the values); actives 0.49% (n = 340,000); AlphaScreen GST-E1A/His-CtBP binding, 1536-well; stronger effect = lower value; in the data active = activity change below about -65%; inconclusive = mostly about -30% to -63%
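GST-E1A and His-tagged CtBP (125 nM each as 5X stock) were preincubated with pin-transferred compound for 2 h at 37 °C in the dark, then glutathione donor and nickel acceptor beads were added for 1 h before AlphaScreen reading.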
TDP1 inh: TDP1 (human) enzyme inhibition | recombinant TDP1, AlphaScreen DNA substrate cleavage | AID 485290 | Q9NUW8 | Potency, µM (series often up to 130 µM), for inactives: at the top dose activity change, negative = inhibition, usual class: inhibitors | actives 0.28% (n = 350,000); note: potency is the fitted concentration of half-maximal effect; nearly all actives have a fitted effect of over 40% in size
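Recombinant E. coli-expressed Tdp1 (1 nM) preincubated with compound 15 min at RT, then 5'-biotin/3'-phosphotyrosine-FITC DNA substrate (15 nM) added for 5 min. AlphaScreen beads (10 ug/ml) added, 10 min RT; tyrosine-FITC cleavage read as signal loss.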
Six1-Eya2 blk: Six1/Eya2 interaction inhibition; Q15475+O00167; AlphaScreen GST-Six1/His-Eya2 binding, biochemical; stronger effect = lower value; activity change, % (no concentration beside the values); actives 0.56% (n = 360,000); AID 651725; in the data active = activity change below about -65%; inconclusive = mostly about -30% to -63%
Target sequence (O00167 whole entry, looked up): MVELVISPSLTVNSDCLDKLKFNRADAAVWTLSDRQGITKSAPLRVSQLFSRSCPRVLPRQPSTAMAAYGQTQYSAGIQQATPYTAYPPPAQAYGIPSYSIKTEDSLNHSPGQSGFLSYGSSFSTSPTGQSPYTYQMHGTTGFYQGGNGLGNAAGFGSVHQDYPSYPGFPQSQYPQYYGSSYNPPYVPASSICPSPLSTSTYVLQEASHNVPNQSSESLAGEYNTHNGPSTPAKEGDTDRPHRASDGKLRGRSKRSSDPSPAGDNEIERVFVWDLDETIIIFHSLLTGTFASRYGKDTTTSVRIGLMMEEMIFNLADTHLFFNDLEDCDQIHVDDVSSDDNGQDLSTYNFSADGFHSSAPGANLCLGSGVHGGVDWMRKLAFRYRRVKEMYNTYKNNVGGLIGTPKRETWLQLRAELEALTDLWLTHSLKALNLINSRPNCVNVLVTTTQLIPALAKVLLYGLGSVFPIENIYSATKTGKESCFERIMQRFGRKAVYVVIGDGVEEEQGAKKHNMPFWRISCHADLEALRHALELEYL
Target sequence (Q15475 whole entry, looked up): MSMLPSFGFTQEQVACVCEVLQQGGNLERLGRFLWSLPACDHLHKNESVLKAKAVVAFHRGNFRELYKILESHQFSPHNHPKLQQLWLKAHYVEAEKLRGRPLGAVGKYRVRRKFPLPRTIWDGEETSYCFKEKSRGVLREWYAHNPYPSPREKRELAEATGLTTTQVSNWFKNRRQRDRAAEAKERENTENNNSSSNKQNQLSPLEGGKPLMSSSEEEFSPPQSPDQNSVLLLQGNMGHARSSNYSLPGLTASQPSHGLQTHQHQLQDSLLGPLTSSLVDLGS
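AlphaScreen with GST-Six1 and His-Eya2 (5X mix: 250 nM and 500 nM), glutathione donor and nickel acceptor beads; buffer 50 mM Tris pH 8.0, 300 mM NaCl, 1 mM TCEP; 1 h at 37 C in the dark.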
TDP1 cell CPT: DT40-hTDP1 cell growth loss with CPT; chicken DT40 Tdp1-/-;hTDP1 cells + 20 nM CPT, ATP luminescence, 48 h; Potency, µM (doses to about 46.2 µM), inactives show at the top dose activity change, negative = growth inhibition, hits mostly inhibitors; actives 12% (n = 420,000); AID 686979; note: potency is the fitted concentration of half-maximal effect; nearly all actives have a fitted effect of over 55% in size
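Chicken DT40 Tdp1-/- cells complemented with human TDP1, 400 cells/well, exposed to compounds plus 20 nM camptothecin for at least 48 h at 37 C; viability read as ATP content by CellTiter-Glo luminescence.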
* hit, by the source's call; i = inactive; ? = inconclusive; / = no result given; [ ] = dose if it differs, or a comment. Only some compounds are listed: those with a hit (about 18% of all), similar ones and a draw of the others. Unless noted, calls come from the whole dose curve; as a rule, active = well fitted curve in the direction sought with a large enough effect; inconclusive = small, poorly fitted or top-dose-only effect, or another doubt; inactive = no such curve, though single readings can be large; an effect the other way counts as inactive or inconclusive. % is set by controls: 0 for no effect and ±100 for the full control effect.

SMILES	TDP1 cell noCPT	IL1B secr inh	CtBP-E1A blk	TDP1 inh	Six1-Eya2 blk	TDP1 cell CPT
O=C1c2ccccc2-c2onc3ccc(N4CCCC4)c1c23	26µM*	?	?	9%	-68*	?
C#Cc1ccc(CN2CCCC(C(=O)Nc3ccccc3Oc3cccnc3)C2)cc1 (stereo not given)	?	?	-7	6%	-3	?
Cc1ccc(C(=O)c2cn(Cc3ccccc3)c3ccccc3c2=O)cc1	21µM*	/	/	7%	/	23µM*
COc1ccc(S(=O)(=O)NCC2CCCN(C(=O)c3ccco3)C2)cc1 (stereo not given)	-28%	5	2	1%	-3	1%
COc1ccc(NC(=O)Nc2ccc(C)cc2OC(F)F)cc1OC	21µM*	-11	-12	3%	-9	?
COc1cc(NC(=O)C2CCC(CNc3c(N4CCCCC4)c(=O)c3=O)CC2)cc(OC)c1 (stereo not given)	?	-7	-1	3%	-15	-8%
C=C1C(=O)OC2C1CCC(C)=C1C(=O)C3OC3(C)C12 (stereo not given)	0.18µM*	-104*	-10	/	-17	0.058µM*
CSc1ccc(CNc2ccc(Cl)cc2)cc1	-6%	-73*	-5	-1%	-2	-1%
Cc1ccc(S(=O)(=O)N(C)C)cc1NC(=O)C(C)N(C)CCOc1ccc(Cl)cc1 (stereo not given)	29µM*	-7	-1	-10%[0.0935 µM]	-2	?
O=C(NNC(=S)Nc1ccccc1)c1cccc(Br)c1	-25%	32	17	8%	0	-12%
COc1cccc(C(=O)N/N=C/c2ccc(Oc3ccc([N+](=O)[O-])cn3)c(OC)c2)c1	?	-8	-8	5%	-15	21µM*
Cc1ccc(S(=O)(=O)Nc2c(C)nc3nc(C)[nH]n3c2=O)cc1	-7%	-12	-13	3%	1	-14%
CCOc1cc(/C=N/NC(=O)Cc2ccc(C(F)(F)F)cc2[N+](=O)[O-])c(Br)cc1OC	?	5	3	0%	3	?
COC(=O)CC1=NN(c2ccccc2)C(=O)/C1=C\c1ccc(OC)cc1	?	-23	-1	0%	1	21µM*
CCN1C(=O)N/C(=C/c2ccc(C)o2)C1=O	21µM*	0	8	-15%	-3	23µM*
Cc1ccc(-c2nnc(NC(=O)Cc3ccc(F)cc3)o2)c(C)c1	12µM*	-13	/	4%	2	10µM*
Cc1ccc(C(=O)NCC(=O)N2CCN(c3ccccc3)CC2)cc1	6%	-15	/	/	2	7%
CCn1c(SCC(=O)c2cc(OC)ccc2OC)nnc1-c1ccncc1	-13%	-21	2	/	2	-5%
CC(=O)Nc1ccn(C2OC(C(COC(C)=O)NC(=O)C3CCCN3C(=O)OC(C)(C)C)C(OC(C)=O)C2OC(C)=O)c(=O)n1 (stereo not given)	/	/	/	7%	/	/
CN(c1ccc(C(=O)Nc2cccc(O)c2)cc1)S(=O)(=O)c1ccccc1	?	-17	?	1%[56.1 µM]	?	?
O=C(COC(=O)CSc1ccc([N+](=O)[O-])cc1)NCCc1ccccc1	8%	-3	9	/	-7	-3%
CSCCC(c1nc2ccccc2[nH]1)n1c(=O)c(-c2cccnc2)nc2ccccc21 (stereo not given)	-21%	?	-19	/	6	-9%
CCCCCCCCCC(=O)NNC(=O)c1c(O)c2ccccc2n(CCC)c1=O	?	-3	0	7%	5	?
O=C(CN1CCN(S(=O)(=O)c2ccccc2F)CC1)Nc1ccccc1C(=O)c1ccccc1	29µM*	-17	/	3%	7	?
O=[N+]([O-])c1ccc(CNc2ccc(Cl)cc2)s1	-14%	?	-6	11%	-3	-21%
SMILES	TDP1 cell noCPT	IL1B secr inh	CtBP-E1A blk	TDP1 inh	Six1-Eya2 blk	TDP1 cell CPT
O=c1c(Br)ccc(Br)cc1Br	0.065µM*	-100*	0	/	?	0.029µM*
COc1ccc(CCNC(=O)C(=O)NCCC2CCCCN2S(=O)(=O)c2ccccc2)cc1 (stereo not given)	23µM*	9	2	0%	24	23µM*
O=C(NCCc1nc2ccccc2n1CCCOc1ccc2ccccc2c1)C1CCCCC1	11µM*	/	/	0%	/	?
Cc1ccc(S(=O)(=O)NCCC(c2ccc(F)cc2)c2ccco2)cc1 (stereo not given)	?	-7	-14	0%	4	?
CCn1c(C)cc(/C=C2/SC(=S)N(CC(=O)O)C2=O)c1C	-1%	-6	-7	3%	-6	5%
Cc1ccc(C(=O)Nc2cccc(C(=O)O)c2)cc1S(=O)(=O)N1CCOCC1	-1%	10	7	-2%	9	8%
O=C(Nc1nnc(-c2ccccc2Cl)o1)c1cc2cc([N+](=O)[O-])ccc2s1	/	/	/	4%	/	/
O=c1c(O)c(-c2ccc(O)cc2)oc2cc(O)ccc12	30µM*	/	/	14%	/	27µM*
CCOC(=O)c1c(-c2ccc(F)cc2)csc1NC(=O)C1CCCO1 (stereo not given)	?	0	1	-7%	9	-14%
COc1ccccc1N1CCN(C(=O)c2ccc([N+](=O)[O-])s2)CC1	?	-3	-20	8%	1	?
O=C(c1cnc(N2CCCCC2)c2ccccc12)N1CCN(c2ccccc2F)CC1	?	/	/	2%	/	16µM*
Cc1ccccc1NC(=O)CCN1CCN(C/C=C/c2ccccc2)CC1	?	?	5	1%	-1	21µM*
COc1ccc(Nc2nc(N)nc(CSC(=S)N3CCCCC3C)n2)cc1 (stereo not given)	18µM*	-62*	-13	/	-14	?
CC(=O)Cc1nsc(NC(=O)c2ccc(-c3cccc(Cl)c3)o2)n1	16µM*	-29	5	8%	12	16µM*
S=C(Cc1ccccc1)N1CCOCC1	-15%	11	4	/	2	-30%
CC(=O)c1cccc(NC(=O)c2ccc(S(=O)(=O)N3CCCC3)cc2)c1	?	-1	-1	7%	1	0%
Cc1cc(C)c(NC(=O)CN2CCN(S(=O)(=O)c3ccc4c(c3)OCCO4)CC2)c(C)c1	?	-11	-7	/	2	-28%
